Here are results for 40 compounds from PubChem BioAssay (NCATS).

Active and inactive are the calls of the source. Entries that show only a call come without a potency. Calls follow the shape of the dose curve; as a rule, active = well fitted inhibition curve with a large enough effect; inconclusive = small, poorly fitted or top-dose-only effect; inactive = flat fitted curve, though single readings scatter.
Potency is read from the fitted curve at half-maximal effect.

In the test the target is Luciferin 4-monooxygenase (Photinus pyralis) (UniProt P08659). The test can be described thus: Primary firefly luciferase (FLuc) qHTS assay for identification of artifact compounds. (AID 1845220). Also: nearly all actives have a fitted effect of over 60% in size. To be noted: purified firefly luciferase, luminescence, 5 min; series mostly up to 54.1 µM. The text has this:
PI: Alexander Tropsha Ph.D.
UNC Eshelman School of Pharmacy
University of North Carolina, Chapel Hill, North Carolina
Hits from high-throughput screening (HTS) of chemical libraries are often false positives due to their interference with the assay detection technology. In response to this problem, we generated the largest publicly available library of chemical liabilities and developed a free webtool to predict HTS artifacts, both of which are described herein. More specifically, we generated, curated, and integrated HTS datasets for thiol reactivity, redox activity, and luciferase (firefly and nano) activity. Using these curated datasets, we developed and validated several Quantitative Structure-Interference Relationship (QSIR) models to predict nuisance behavior. […] These models were employed for virtual profiling of the National Center for Advancing Translational Science's (NCATS) in-house library, and 256 compounds for each assay were selected for the experimental validation of nuisance behavior. The BA for these external predictions ranged from 58 to 78% for compounds within the applicability domains of the models. […] The models developed in this study, along with aggregation models previously developed by our group (SCAM Detective) were implemented in "Liability Predictor," an online tool which may be used as part of chemical library design or for triaging HTS hits. Both the models and the curated datasets are publicly available at https://liability.mml.unc.edu/.
SEQUENCE No. (e.g., 1, 2, 3, etc.); […] (e.g., Cells, Incubation, Reagent, etc.); VALUE; DESCRIPTION.
1; Reagent; 3 uL; Luciferase substrate mixture.
2; Compounds and control; 16 nL; Kalypsis pin tool (Wako USA) equipped with a 1536-well pin head.
4; Reagent; 1 uL; Luciferase enzyme.
6; Detection; Luminescence, ViewLux microplate reader.
NOTES (numbers refer to Sequence numbers above)
1. 3 uL of luciferase substrate mixture containing D-luciferin and ATP (final concentrations of 10 uM and 10 uM, respectively) in assay buffer (10 mM Mg-acetate, 0.01% Tween-20, 0.05% bovine serum albumin, 50 mM Tris acetate, pH 7.6) was dispensed into all wells of a 1536-well assay plate (solid-bottom white plate; Greiner Bio One, Monroe, NC).
2. A Wako Pin-tool (Wako Automation, Richmond, VA) was used to transfer 16 nL of compounds (consisting of 7-plates in qHTS format, final concentration range 18.3 nM to 114 uM) or control PTC124 (final concentration range 1.22 nM to 40 uM).
3. 15 min. incubation at room temperature protected from light.
4. 1 uL of luciferase enzyme (final concentration 10 nM, Photinus pyralis luciferase) or buffer was dispensed for a final assay volume of 4 uL.
5. Plates were centrifuged (121xg, 15 seconds) and incubated for 5 minutes.
6. Samples were read for luminescence on a ViewLux CCD imager (PerkinElmer). Data were normalized to no-enzyme (0% activity) and no-inhibitor (DMSO; 100%) controls and the resulting percent inhibition data were fitted to a 4-parameter Hill equation using NCATS in-house software.
(In general: qHTS replaces the single test concentration by a dilution series.)
For the compound `COc1cc(/C=C/C(=O)OC[C@H]2O[C@H](O[C@]3(CO)O[C@H](CO)[C@@H](O)[C@@H]3O)[C@H](O)[C@@H](O)[C@@H]2O)cc(OC)c1O`, the Potency entry is “inactive”.

As to `CC(O)(CC(=O)O)CC(=O)O[C@@H]1[C@@H](O)[C@H](OCCc2ccccc2)O[C@H](CO)[C@H]1O` (stereo not given in full), the Potency result is “inactive”.

Consider `COc1ccc(C(=O)O[C@H]2CC(C)=CC[C@@]3(C)[C@@H](OC(C)=O)C[C@@](O)(C(C)C)[C@H]23)cc1`, for which the Potency result is “inactive”.

`NC(=O)c1ccc(OCC2NC(=O)C3CCCN3C2=O)cc1` (stereo not given): the Potency result is “inactive”.

As to `COc1ccc(C[C@H](N)C(=O)N[C@H]2[C@@H](O)[C@H](n3cnc4c(N(C)C)ncnc43)O[C@@H]2CO)cc1`, the Potency result is “inactive”.

With `C/C=C(\C)C(=O)O[C@H]1[C@H](O)[C@]2(COC(C)=O)[C@H](O)C[C@]3(C)C(=CCC4[C@@]5(C)CC[C@H](O[C@@H]6O[C@H](C(=O)O)[C@@H](O[C@@H]7O[C@H](CO)[C@@H](O)[C@H](O)[C@H]7O)[C@H](O)[C@H]6O[C@@H]6O[C@H](CO)[C@@H](O)[C@H](O)[C@H]6O)[C@](C)(CO)C5CC[C@]43C)[C@@H]2CC1(C)C` (stereo not given in full), the outcome was “inactive [at 11.6 µM]”.

On to `C[C@@H]1O[C@@H](O[C@@H]2[C@@H](O)[C@H](O[C@@H]3[C@@H](O)[C@@H](O)[C@H](O[C@H]4[C@H](OC(=O)[C@]56CCC(C)(C)C[C@H]5C5=CCC7[C@@]8(C)C[C@H](O)[C@H](O[C@@H]9O[C@@H](C)[C@H](O)[C@@H](O)[C@H]9O)[C@@](C)(CO)C8CC[C@@]7(C)[C@]5(C)C[C@H]6O)O[C@H](C)[C@H](O)[C@@H]4O)O[C@H]3C)OC[C@H]2O)[C@H](O)[C@H](O)[C@H]1O` (stereo not given in full), for which the outcome was “inactive [at 11.6 µM]”.

As for `CC1(C)CC(=O)N(CCCCN2CCN(c3ncccn3)CC2)C(=O)C1`, the Potency result is “inactive”.

Regarding `CC(=O)OC[C@]12[C@H](OC(C)=O)C(=O)[C@@H]3[C@@H](OC(C)=O)[C@@]14O[C@@]3(C)COC(=O)c1cccnc1[C@@H](C)[C@H](C)C(=O)O[C@@H]([C@H](OC(C)=O)[C@@H]2OC(C)=O)[C@]4(C)O`, the Potency entry is “inactive”.

In the case of `CC1(C)CCCC2(C)C3=C(C(=O)OC3O)C(O)CC12` (stereo not given), the Potency entry is “inactive”.

In the case of `COc1c(OC2OC(CO)C(O)C(O)C2O)ccc(O)c1C(=O)OCc1ccccc1O[C@@H]1O[C@H](CO)[C@@H](O)[C@H](O)[C@H]1O` (stereo not given in full), the Potency result is “inactive”.

As to `O=C(/C=C/c1ccc(O)cc1)OC[C@]12O[C@H]1[C@@H](O)[C@@H]1C=CO[C@@H](O[C@@H]3O[C@H](CO)[C@@H](O)[C@H](O)[C@H]3O)[C@@H]12`, the Potency result is “inactive”.

Regarding `CCC[C@@H]1C[C@@H](C(=O)N[C@@H]([C@H]2O[C@H](SC)[C@H](O)[C@@H](O)[C@@H]2O)[C@@H](C)O)N(C)C1`, the Potency result is “inactive”.

On to `O=S(=O)(NC1CCNCC1)c1cc(S(=O)(=O)c2ccccc2)ccc1C(F)(F)F`, for which the Potency entry is “inactive”.

Take `COc1cc(C[C@H]2COC(=O)[C@@H]2Cc2ccc(O)c(OC)c2)ccc1O`: the Potency entry was “inactive”.

Regarding `NCCCC[C@H](NC(=O)[C@@H]1Cc2ccccc2CN1C(=O)CCC(=O)c1ccccc1)C(=O)NCC(c1ccccc1)c1ccccc1`, the Potency entry was “inactive”.

On to `O=C(O)C[C@@H](NC(=O)c1cc(-c2ccc(-c3ccncc3)cc2)cs1)c1ccccc1`, for which the Potency is 6.75 µM (active).

Consider `Cc1nnc(C(C)C)n1C1CC2CCC(C1)N2CC[C@H](NC(=O)C1CCC(F)(F)CC1)c1ccccc1` (stereo not given in full), for which the Potency result is “inactive”.

In the case of `C/C=C/C=C/C(CC(=O)O)Nc1ccc(C=O)cc1` (stereo not given), the Potency is 23.9 µM (active).

In the case of `CC1=CC(=O)CC(C)(C)C1CCC(C)OC1OC(COC(=O)c2cc(O)c(O)c(O)c2)C(O)C(O)C1O` (stereo not given), the Potency result is “inactive”.

Turning to `CNC(=O)O[C@H]1COc2ccc(N3CCN(C4COC4)CC3)cc2[C@@H]1NC(=O)c1ccc(F)cc1`, the Potency entry is “inactive”.

For the compound `C/C(=C\CCC(C)(O)c1ccc(C)cc1)C(=O)O` (stereo not given), the Potency result is “inactive”.

With `O=C(OCC12OC1C=CC(OC(=O)c1ccccc1)C2O)c1ccccc1` (stereo not given), the Potency result was “inactive”.

For the compound `Cc1c(-c2ccnn2C)cc(C(=O)NCc2ccc(S(C)(=O)=O)cn2)c(=O)n1-c1cccc(C(F)(F)F)c1`, the Potency entry is “inactive”.

As for `c1ccc(C(OC2CCN(CCCc3nn[nH]n3)CC2)c2ccccc2)cc1`, the Potency result was “inactive”.

For the compound `COC1CC(=O)CCC(C)OC(=O)CC1O` (stereo not given), the Potency result was “inactive”.

`C=C1CCC[C@]2(C)C[C@]3(O)OC(=O)C(C)=C3C[C@@H]12`: the Potency entry is “inactive”.

In the case of `CC1(C)C[C@H]2C3=CCC4[C@@]5(C)CC[C@H](O[C@H]6O[C@H](C(=O)O)[C@@H](O)[C@H](O)[C@H]6O[C@H]6O[C@H](CO)[C@@H](O)[C@H](O)[C@H]6O[C@@H]6O[C@H](CO)[C@@H](O)[C@H](O)[C@H]6O)[C@](C)(CO)C5CC[C@@]4(C)[C@]3(C)CC[C@@]2(C)[C@H](O[C@@H]2OC[C@H](O)[C@H](OC3O[C@H](CO)[C@@H](O)[C@H](O)[C@H]3O)[C@H]2O)[C@@H]1O` (stereo not given in full), the outcome was “inactive [at 11.6 µM]”.

As to `COc1cc(C/C(=C/NC(C)=O)N(CC(=O)Cc2ccccc2)C(C)=O)cc2c1OCO2`, the Potency entry was “inactive”.

Take `CC1=C2[C@@H]([C@H](C)CC[C@H]2/C=C(\C)C(=O)O)[C@H](O)C1`: the Potency entry is “inactive”.

For `O=C(/C=C/c1ccc(O)cc1)OCC1=CC2OC(=O)C3=CO[C@@H](O[C@@H]4O[C@H](CO)[C@@H](O)[C@H](O)[C@H]4O)[C@H]1[C@@H]32` (stereo not given in full), the Potency result was “inactive”.

Regarding `CC(C)CC(=O)OC[C@H]1O[C@@](COC(=O)CC(C)C)(O[C@H]2O[C@H](CO)[C@@H](O)[C@H](O)[C@H]2OC(=O)CC(C)C)[C@@H](OC(=O)CC(C)C)[C@@H]1O`, the Potency result was “inactive”.

On to `CCC(=O)N[C@@H]1Cc2ccccc2[C@H](c2ccccc2)C1`, for which the Potency result is “inactive”.

As for `COC(=O)CC[C@@H](C)[C@H]1CC[C@H]2[C@@H]3CC(=O)[C@H]4C[C@H](OC(C)=O)CC[C@]4(C)[C@H]3CC[C@]12C`, the Potency entry is “inactive”.

On to `CC(=O)Oc1cc2c(s1)CCN([C@H](C(=O)C1CC1)c1ccccc1F)C2`, for which the Potency result is “inactive”.

As for `COC(=O)[C@@]1(O)C=CC[C@@H]2[C@@]3(C)C[C@@H](c4ccoc4)OC(=O)[C@H]3CC[C@]21C`, the Potency entry is “inactive”.

`COc1ccc(/C=C/C(=O)O[C@@H]2[C@@H](O)[C@H](C)O[C@@H](OC3C4C=COC(O[C@@H]5O[C@H](CO)[C@@H](O)[C@H](O)[C@H]5O)C4C4(CO)OC34)[C@@H]2O)cc1OC` (stereo not given in full): the Potency entry is “inactive”.

For the compound `CC(C)(O)/C=C1/C(=O)C(C)(C)C(=O)C(C)(C)C1(O)O[C@@H]1O[C@H](COC(=O)c2cc(O)c(O)c(O)c2)[C@@H](O)[C@H](O)[C@H]1O` (stereo not given in full), the Potency entry is “inactive”.

Take `Cn1ccnc1CCOC(c1cc2nccc(C(=O)O)c2[nH]1)c1ccccc1Cl` (stereo not given): the Potency result is “inactive”.

Regarding `CC1(C)CC2C3=CCC4C5(C)CCC(OC6OC(CO)C(O)C(OC7OC(CO)C(O)C(OC8OC(CO)C(O)C(OC9OC(COC%10OC(CO)C(O)C(O)C%10O)C(O)C(O)C9O)C8O)C7O)C6O)C(C)(C)C5CCC4(C)C3(C)CCC2(C(=O)O)CC1O` (stereo not given), the activity change, negative = inhibition is -5.47% [at 11.6 µM] (inactive).
